Compound activity deposited in PubChem by several laboratories.
Hits are enriched below; roughly 5.4% of the tested compounds scored in any of these assays.
A3G deaminase = APOBEC3G DNA deaminase inhibitors, primary screen, biochemical, fluorescence, single-stranded DNA substrate, uHTS; DNA dC->dU-editing enzyme APOBEC-3G (Homo sapiens), Q9HC16; recombinant A3G, ssDNA deamination FAM/TAMRA fluorescence; inhibition, % at 20 µM; 0.28% of 330,000 active; AID 493012, 2011;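 active = inhibition of at least 40% at 20 µM, with no more than 30% in the related APOBEC3A deaminase screen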;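 note: plate controls were DMSO wells with A3G for no effect and wells lacking A3G enzyme for full effect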
APOBEC3A inh = APOBEC3A ssDNA deaminase inhibitors, primary screen, selectivity assay for APOBEC3G inhibitor project, biochemical, FAM/TAMRA oligo cleavage fluorescence. DNA dC->dU-editing enzyme APOBEC-3A (Homo sapiens), P31941. recombinant A3A, FAM/TAMRA ssDNA deamination fluorescence. inhibition, % at 20 µM. 0.41% of 330,000 active. AID 493011, 2011;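 active = at least 40% inhibition at 20 µM here, with at most 30% in a related deaminase screen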;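 note: plate controls were A3A with DMSO for no effect and wells lacking A3A enzyme for full effect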
ALR H2O2 inh = inhibitors of human ALR sulfhydryl oxidase, primary screen, biochemical, H2O2 detection, HRP-luminol luminescence, single point | purified ALR, DTT oxidation | inhibition, % (no concentration beside the values) | 3.8% of 290,000 active | AID 485317, 2010;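 active = mean replicate inhibition above about 79%, with every replicate also reaching it, limit read from the data; inconclusive = only one of the two criteria met; inactive = mean below limit and not every replicate reaching it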
rCAG binder = binders of r(CAG) RNA repeats, primary screen, biochemical, fluorescence. inhibition, % at 3 µM. 1.3% of 370,000 active. r(CAG) RNA repeat, TO-PRO-1 dye displacement fluorescence;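 active = inhibition above the plate cutoff, the mean of all test compounds on that plate plus 3 SD, cut at about 35% in these data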;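 note: 0% = DMSO alone and 100% = 100 µM mitoxantrone as full dye displacement; higher means more dye released from RNA so lower well fluorescence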
aDG glyco act = activators of alpha-DG glycosylation, primary screen, uHTS, Pro5-aDG cells, AlphaScreen | activation, % at 10 µM | AID 624168, 2012 | 0.22% of 360,000 active | alpha-DG glycosylation AlphaScreen (IIH6); 0% Pro5, 100% B10-LARGE cell signal;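 active = activation of at least 8% versus controls, or a plate z-score of at least 8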;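 note: Pro5 are CHO cells carrying HIG-tagged alpha-DG that lacks glycosylation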
PHOSPHO1 inh = PubChem AID 1565; recombinant PHOSPHO1, absorbance phosphatase assay; inhibition, % at 13.3 µM; 1.1% of 290,000 active; in the data active = inhibition above about 60%
Target sequence (Q8TCT1 whole entry, looked up): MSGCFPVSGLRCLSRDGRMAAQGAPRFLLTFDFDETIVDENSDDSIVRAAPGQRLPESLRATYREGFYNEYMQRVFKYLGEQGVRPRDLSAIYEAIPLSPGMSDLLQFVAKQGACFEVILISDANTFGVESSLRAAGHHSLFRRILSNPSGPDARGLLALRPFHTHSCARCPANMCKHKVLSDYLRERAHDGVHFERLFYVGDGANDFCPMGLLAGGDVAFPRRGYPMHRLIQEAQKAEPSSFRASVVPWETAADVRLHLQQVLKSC
Numbers without * were called inactive.

How did C=CCN(CC#CC1=CCCCC1)CC1CC1 do in these assays?
rCAG binder: -1

How did Cc1cccc(Nc2nnc(SCC(=O)c3ccc(O)cc3O)s2)c1 do in these assays?
A3G deaminase: -1; APOBEC3A inh: 5; ALR H2O2 inh: 5; rCAG binder: 24; aDG glyco act: 0; PHOSPHO1 inh: -8

Results for C=CCNC(=O)c1onc(CSc2cccc(OCC)c2)c1C(=O)O ?
A3G deaminase: -8; APOBEC3A inh: 1; ALR H2O2 inh: 94*; rCAG binder: 14; aDG glyco act: 0; PHOSPHO1 inh: -6

How did COc1ccc(C(CNC(=O)c2ccc(S(=O)(=O)Nc3ccccc3OC)cc2)N2CCCC2)cc1 (configuration not stated) do in these assays?
rCAG binder: 1; aDG glyco act: 0

Results for Cc1ccc(C(=O)Nc2cccc([N+](=O)[O-])c2)cc1S(=O)(=O)Nc1ccc(C(=O)O)cc1 ?
A3G deaminase: -4; APOBEC3A inh: -1; ALR H2O2 inh: 82*; rCAG binder: 23; aDG glyco act: 0; PHOSPHO1 inh: 2

How did C/C(=N/NC(=O)c1ccncc1)c1ccccc1 do in these assays?
A3G deaminase: -6; APOBEC3A inh: -5; ALR H2O2 inh: -9; rCAG binder: 0; aDG glyco act: 0; PHOSPHO1 inh: 5

Results for CCOc1ccc(C2CC(=O)n3nc(C45CC6CC(CC(C6)C4)C5)nc3S2)cc1OC (configuration not stated) ?
A3G deaminase: 1; APOBEC3A inh: 0; ALR H2O2 inh: 1; rCAG binder: 2; aDG glyco act: 0; PHOSPHO1 inh: 84*

How did CN(C)c1cc[n+](CC(=O)Nc2ccc(Cl)c([N+](=O)[O-])c2)cc1 do in these assays?
A3G deaminase: -7; APOBEC3A inh: 0; ALR H2O2 inh: -13; rCAG binder: -3; aDG glyco act: 0; PHOSPHO1 inh: 14

What do the screens show for `C=CCn1c(SCc2csc(-c3ccc(Cl)cc3)n2)nnc1-c1ccccc1OC`?
A3G deaminase: -4; APOBEC3A inh: 0; ALR H2O2 inh: 81*; rCAG binder: -5; aDG glyco act: 0; PHOSPHO1 inh: -26

Results for CC(=O)Nc1cccc(NC(=O)CSc2nccn2Cc2ccco2)c1 ?
A3G deaminase: 3; APOBEC3A inh: 0; ALR H2O2 inh: 99*; rCAG binder: 1; aDG glyco act: 0; PHOSPHO1 inh: 47

What do the screens show for `O=C(CSc1nnc(-c2cccnc2)n1-c1ccccc1)Nc1ccc(OCc2ccccc2)cc1`?
rCAG binder: 6

What do the screens show for `CC[C@@H](NS(=O)(=O)c1ccc(C)cc1)C(=O)Oc1ccc2c3c(c(=O)oc2c1)CCC3`?
A3G deaminase: -3; APOBEC3A inh: 1; rCAG binder: 4; aDG glyco act: 0; PHOSPHO1 inh: -14

Results for COC(=O)N/N=C/c1sc(N2CCCCC2)nc1-c1cccs1 ?
A3G deaminase: -2; APOBEC3A inh: 3; ALR H2O2 inh: 98*; rCAG binder: -2; aDG glyco act: 0; PHOSPHO1 inh: -21

What do the screens show for `O=C(OCc1cn(Cc2ccccc2F)nn1)N1CCOCC1`?
rCAG binder: 2

What do the screens show for `CC(NC(=O)CCCCCNC(=O)N1CCn2c1nc1ccccc12)c1ccccc1` (configuration not stated)?
A3G deaminase: -5; APOBEC3A inh: -5; ALR H2O2 inh: 92*; rCAG binder: -3; aDG glyco act: 2; PHOSPHO1 inh: 10

Results for CCOC(=O)N1CCN(C(=O)CSc2ccc(-c3ccc(OC)cc3)nn2)CC1 ?
A3G deaminase: -4; APOBEC3A inh: -1; ALR H2O2 inh: -5; rCAG binder: -6; aDG glyco act: 0; PHOSPHO1 inh: 68*

What do the screens show for `COC(=O)c1ccc(CSc2nnc(Nc3ccccc3OC)s2)o1`?
A3G deaminase: -6; APOBEC3A inh: -2; ALR H2O2 inh: 1; rCAG binder: 5; PHOSPHO1 inh: 67*
